Bioassay records: PubChem, National Center for Advancing Translational Sciences (NCATS)
Only some compounds are listed: those with a hit (about 10% of all), similar ones and a draw of the others.
CtBP-E1A blk: blocks the CtBP interaction with E1A; AlphaScreen GST-E1A/His-CtBP binding, 1536-well; hits give low values; activity change, % (no concentration beside the values); 340,000 compounds, 0.49% hits; AID 651724; in the data active = activity change below about -65%; inconclusive = mostly about -30% to -63%; also: % is scaled to controls: 0 for no effect and ±100 for the full control effect
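AlphaScreen with 125 nM GST-E1A and 125 nM His-CtBP (5X stocks) in Tris pH 8.0, 300 mM NaCl, BSA, Tween 20, TCEP. Compounds preincubated 2 h at 37 deg C, then glutathione donor/nickel acceptor beads added for 1 h at 37 deg C in dark.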
HP1b binding inh: inhibitors of HP1-beta chromodomain binding to methylated histone tails | AID 540317 | AlphaScreen HP1-beta / biotin-H3K9me3 peptide binding | Potency, µM (titrated, usually from 114 µM), for the others: at the top dose activity change, negative = inhibition, most hits filed as inhibitors | 390,000 compounds, 0.56% hits; also: potency is read from the fitted curve at half-maximal effect; nearly all actives have a fitted effect of over 70% in size
Target sequence (P83916 whole entry, looked up): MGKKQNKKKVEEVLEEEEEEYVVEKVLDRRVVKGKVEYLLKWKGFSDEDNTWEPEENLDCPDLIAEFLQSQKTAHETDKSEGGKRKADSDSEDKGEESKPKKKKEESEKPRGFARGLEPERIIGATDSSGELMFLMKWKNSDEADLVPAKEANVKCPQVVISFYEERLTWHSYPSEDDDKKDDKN
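Compound inhibition of the preformed complex between 50 nM HP1-beta and 50 nM biotinylated H3K9me3 peptide was read by AlphaScreen. Buffer was PBS pH 7.4 with 0.01% Tween-20. Incubations ran 30 min at room temperature, with 10 ug/mL donor/acceptor beads.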
BAZ2B block: BAZ2B (human) inhibition. 360,000 compounds, 4.4% hits. Potency, µM (series often up to 114 µM), without a hit: at the highest dose activity change, negative = inhibition, usual class: inhibitors. AlphaScreen BAZ2B-H3K14Ac peptide displacement. Q9UIF8; also: potency is read from the fitted curve at half-maximal effect; % is scaled to controls: 0 for no effect and ±100 for the full control effect; nearly all actives have a fitted effect of over 60% in size
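AlphaScreen luminescence quantifies BAZ2B engagement of H3K14Ac peptide; the protein and biotinylated peptide are both at 50 nM final, buffer PBS pH 7.4 with 0.01% Tween-20, all steps at room temperature.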
JMJD2A Tudor: inhibitors of human JMJD2A Tudor domain; O75164; AlphaScreen JMJD2A-Tudor / H3K4me3 peptide binding; Potency, µM (series often up to 114 µM), for the others: at the highest dose activity change, negative = inhibition, hits mostly inhibitors; 390,000 compounds, 4.4% hits; also: potency is read from the fitted curve at half-maximal effect; % is scaled to controls: 0 for no effect and ±100 for the full control effect; nearly all actives have a fitted effect of over 50% in size
Six1-Eya2 inh: blocks human Six1 binding to Eya2 | 360,000 compounds, 0.56% hits | Q15475+O00167 | activity change, % (concentration not given with the values) | AlphaScreen GST-Six1/His-Eya2 binding, biochemical; hits give low values; in the data active = activity change below about -65%; inconclusive = mostly about -30% to -63%; also: % is scaled to controls: 0 for no effect and ±100 for the full control effect
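GST-Six1 + His-Eya2 (5X stock: 250/500 nM); Tris pH 8.0, 300 mM NaCl, 0.05% BSA, 0.02% Tween 20; GSH donor/Ni acceptor beads; 1 h 37 °C dark; AlphaScreen readout.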
G9a inh: G9a (human) methyltransferase inhibition | Potency, µM (series often up to 102 µM), without a hit: top-dose activity, negative = inhibition, actives largely listed as inhibitors | G9a H3K9 monomethylation, AlphaScreen, 2 h | Q96KQ7 | 350,000 compounds, 8.8% hits; also: potency is read from the fitted curve at half-maximal effect; % is scaled to controls: 0 for no effect and ±100 for the full control effect; nearly all actives have a fitted effect of over 75% in size
Target sequence (Q96KQ7 913-1193 limits assumed): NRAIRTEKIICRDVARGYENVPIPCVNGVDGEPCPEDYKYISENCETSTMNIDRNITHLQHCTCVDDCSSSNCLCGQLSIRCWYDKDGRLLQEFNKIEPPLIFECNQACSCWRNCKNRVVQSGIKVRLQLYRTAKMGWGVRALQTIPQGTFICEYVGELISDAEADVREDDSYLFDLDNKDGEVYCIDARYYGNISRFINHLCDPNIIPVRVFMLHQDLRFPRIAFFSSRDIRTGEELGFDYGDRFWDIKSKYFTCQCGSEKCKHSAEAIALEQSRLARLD
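G9a (20 nM) preincubated 15 min RT with compounds, then 500 nM biotinylated H3K9 peptide and 20 uM SAM added; 2 h RT reaction. Monomethyl-H3K9 product detected by AlphaScreen with anti-H3K9me1 antibody, streptavidin donor and anti-rabbit IgG acceptor beads.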
Numbers without * were called inactive; ? = inconclusive; nt = no result given; ! = repeats disagree; [ ] = another dose, or the depositor's remark. Unless noted, calls follow the shape of the dose curve; as a rule, active = well fitted inhibition curve with a large enough effect; inconclusive = small, poorly fitted or top-dose-only effect; inactive = no such curve, though single readings can be large or run the other way.

SMILES | CtBP-E1A blk | HP1b binding inh | BAZ2B block | JMJD2A Tudor | Six1-Eya2 inh | G9a inh
CN(C)c1ccc(NC(=O)CN2C(=O)CN=C(c3ccccc3)c3ccccc32)cc1 | ? | ? | 40µM* | 56µM* | -9 | nt
C[C@](N)(CCP(=O)(O)O)C(=O)O | -17 | -15% | ? | 4µM* | 6 | 14µM*!
COc1ccc(N/N=C/c2c(O)n(-c3cccc(C)c3)c(=O)[nH]c2=O)cc1 | -8 | 4% | -14% | -30% | -13 | 2.2µM*
Cc1c(OC(=O)N(C)C)ccc2c1O/C(=C\c1ccco1)C2=O | 4 | 10% | 56µM* | -17% | -6 | 32µM*
CC1CCC(N2CCN(C(=O)COc3ccccc3)CC2)CC1 (centres undefined) | -3 | -18% | 50µM* | 4µM* | -2 | 11µM*
Oc1cc2c(cc1O)[C@H]1c3ccccc3CN[C@H]1CC2 | nt | nt | nt | nt | nt | 1.4µM*
CC1CC(OP(O)(=S)c2ccc(N(C)C)cc2NC(=O)c2cccs2)CC(C)(C)C1 (centres undefined) | -10 | ? | 50µM* | 56µM* | -27 | 4µM*
CNC(=O)OCc1n(C)cc[n+]1C | -5 | 10% | ? | -3% | 3 | 6.3µM*
Cn1c(N2CCNCC2)nc2ccccc21 | 0 | 22% | -3% | -3% | 3 | 40%[12.7 µM]
O=C(c1csnn1)N1CCC2(CC1)CN(Cc1ccncc1)C2 | nt | nt | nt | nt | nt | 12%[12.7 µM]
O=C(O)CC1OCC=C2CN3CCC45C6=CC(=O)C(=O)C([N+](=O)[O-])=C6NC4C1C2CC35 (centres undefined) | ? | 55% | ? | 2.5µM*! | 20 | nt
O=C(NC1CCCCC1)Oc1cc2oc(=O)sc2cc1Cl | -5 | 39% | -27% | -27% | 1 | 40µM*
C/C(CC(=O)N1CCN(C=O)CC1)=N\NC(=O)c1cccc([N+](=O)[O-])c1 | 0 | 12% | ? | -14% | 10 | 20%
CC(=O)Nc1ccc(Nc2c(CCC(C)C)c(C)c(C#N)c3nc4ccccc4n23)cc1 | nt | 40% | 0% | -14% | nt | -30%[59 µM]
Cc1ccc(C)c(N2CCN(C(=O)C3CCCN(S(=O)(=O)c4cccc5nsnc45)C3)CC2)c1 (centres undefined) | nt | -11% | nt | ? | nt | ?
O=P(/C(=N/O)N1CCOCC1)(N1CCOCC1)N1CCOCC1 | 6 | 27% | -6% | -3% | -6 | 14µM*
Cc1cc(N=Nc2ccccc2C)ccc1N | ? | 35µM* | nt | 40µM* | ? | nt
COc1ccccc1NC(=O)c1oc2ccccc2c1NC(=O)COc1cccc(C)c1 | nt | 43% | -3% | -14% | nt | 1%[59 µM]
Cc1ccc(C)c(S(=O)(=O)c2nnn3c2nc(N2CCN(C)CC2)c2sccc23)c1 | nt | 41% | ? | -29% | nt | 5%[59 µM]
CCCc1cc(=O)oc2cc(OCC(=O)N3CCN(Cc4ccc5c(c4)OCO5)CC3)ccc12 | -28 | 23% | 50µM* | -32% | -21 | -36%
CN1/C(=C\C=C2C(=O)NC(=O)NC2=O)C(C)(C)c2ccccc21 | 3 | 37% | -12% | 4% | 4 | 18%[59 µM]
COc1ccc(C(=O)O)cc1OC | 7 | 20% | nt | -7% | 3 | -58%[2.33 µM]
Cn1cccc1-c1cccnc1 | nt | nt | nt | nt | nt | 6%[59 µM]
Cc1ccnc(-n2c(C)cc(C=C3C(=O)N(C)C(=S)N(C)C3=O)c2C)c1 | -10 | ? | ? | ? | -4 | 32µM*
CCN1/C(=C\C=C\C2=[N+](CC)c3ccccc3C2(C)C)C(C)(C)c2ccccc21 | ? | ? | 11µM* | ? | ? | ?
SMILES | CtBP-E1A blk | HP1b binding inh | BAZ2B block | JMJD2A Tudor | Six1-Eya2 inh | G9a inh
CC[C@H]1C(=O)OC[C@H]1Cc1cncn1C | nt | nt | nt | nt | nt | 5%[21.5 µM]
CCCCCCCCCC[Si](C)(C)CCC(=O)NC(Cc1ccc(C)cc1)c1ccccc1 (centres undefined) | nt | nt | nt | nt | nt | 43%[59 µM]
CN1[C@H]2CC(=O)C[C@@H]1[C@@H](O)C2 | nt | nt | nt | nt | nt | 1%[21.5 µM]
COC(=O)C1=C(C(=O)OC)SC2(S1)C(C(=O)OC)=C(C(=O)OC)Sc1c2ssc1=O | 6 | 16µM* | nt | 40µM* | -91* | nt
C[N+]1(C)[C@@H]2CC(OC(=O)[C@@H](CO)c3ccccc3)C[C@@H]1[C@H]1O[C@H]12 (some centres undefined) | nt | nt | nt | nt | nt | -47%[59 µM]
C[C@@H]1CC2(CCCC[N+]2(C)C)C[C@H]1C | -12 | -2% | -17% | ? | -2 | 11µM*
O=[N+]([O-])c1ccc2c(c1)Cc1cc(O)ccc1-2 | -4 | 4% | nt | -28% | -4 | nt
CC(=O)OCC(=O)C1CCC2C3CC=C4CC(O)CC[C@@]4(C)C3CC[C@]12C (some centres undefined) | nt | nt | nt | nt | nt | -23%[2.33 µM]
COc1ccnc(N=CNOCc2ccc(C)cc2)c1C#N | 3 | 47% | -2% | -5%[57.1 µM] | 1 | 3%
CCN(CC)C(=O)/C(Cl)=C(\C)OP(=O)(OC)OC | nt | nt | nt | nt | nt | 29%[59 µM]
CN(C)C1C(=O)C(C(N)=O)C(=O)C2(O)C(=O)C3C(=O)c4c(O)cccc4C(C)(O)C3C(O)C12 (centres undefined) | nt | nt | nt | nt | nt | 3.5µM*
CN1CCN(c2ccc(Cl)cc2N)CC1 | nt | 45% | 7% | -5% | -4 | 11%[0.501 µM]
CC1CC[C@]2(NC1)OC1CC3C4CC=C5CC(O)CC[C@@]5(C)C4CC[C@]3(C)C1C2C (some centres undefined) | nt | nt | nt | nt | nt | -48%[2.33 µM]
O=C(O)C1Cc2ccccc2N2CCCC12 (centres undefined) | 0 | 83% | -24% | -19% | 16 | 40µM*
CN1C(=O)N(C)C(=O)C2(Cc3cc(NC(=O)c4ccc(F)cc4)ccc3N3CCCC32)C1=O (centres undefined) | 0 | -18%[57 µM] | 17% | ? | -14 | nt
Clc1ccccc1CN1CCN(c2ccccc2)CC1 | 1 | ? | 50µM* | 3.5µM* | -12 | ?
CC1O[C@@H](O[C@@H]2C(O)C[C@H](O[C@@H]3C(O)C[C@@H](OC4CC[C@@]5(C)C6CC[C@]7(C)C(C8=CC(=O)OC8)CC[C@@]7(O)C6CC[C@@H]5C4)OC3C)OC2C)CC(O)[C@H]1O (some centres undefined) | nt | nt | nt | nt | nt | -13%[2.33 µM]
NCC(O)c1cccc(O)c1 (centres undefined) | nt | nt | nt | nt | nt | -4%[12.7 µM]
C(=C\c1ccccc1)/CN1CCN(Cc2ccc3c(c2)OCCO3)CC1 | nt | nt | ? | nt | nt | -49%[59 µM]
COc1ccc(-c2n[nH]c(=S)n2-c2ccc3c(c2)OCCO3)cc1OC | nt | 8% | -10% | 3.2µM* | 2 | nt
O=P(OCC(F)(F)C(F)F)(N1CCCCC1)N1CCCCC1 | -3 | 12% | -5% | -3% | 5 | 45µM*
CCN1C[C@]2(COC(=O)c3ccccc3N3C(=O)CC(C)C3=O)CC[C@H](OC)[C@@]34C5C[C@@H]6[C@@H](OC)C[C@@](O)(C5[C@H]6OC)[C@](O)([C@@H](OC)C23)[C@@H]14 (some centres undefined) | nt | nt | nt | nt | nt | 28%[59 µM]
